About 83,000 compounds went through this panel and 20% of them were active in at least one assay; those are over-represented in the sample as a whole.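 Compound tested at a single concentration for 48 hours in 96-well plates; a percent growth value below 10 was scored as active.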 Unmarked numbers belong to inactive results. The source made the active and inactive calls.
Legend:
Test in all cases: NCI-60 one-dose screen, 48 h (100 = growth as untreated, 0 = no growth, -100 = all killed)
Conditions in all cases: 10 µM unless noted
NCI-H23 lung = test system: NCI-H23 lung
NCI-H226 lung = test system: NCI-H226 lung
NCI-H322M lung = test system: NCI-H322M lung
HOP-62 NSCLC = test system: HOP-62 NSCLC
NCI-H460 lung = test system: NCI-H460 lung
HOP-92 NSCLC = test system: HOP-92 NSCLC
NCI-H522 lung = test system: NCI-H522 lung
A549/ATCC NSCLC = test system: A549/ATCC NSCLC
786-0 renal = test system: 786-0 renal
COLO 205 colon = test system: COLO 205 colon
DU-145 prostate = test system: DU-145 prostate
K-562 leukemia = test system: K-562 leukemia
MALME-3M melanoma = test system: MALME-3M melanoma
MDA-MB-231 breast = test system: MDA-MB-231 breast
RXF 393 renal = test system: RXF 393 renal
SF-268 CNS = test system: SF-268 CNS
SF-295 CNS = test system: SF-295 CNS
SF-539 CNS = test system: SF-539 CNS
UACC-257 melanoma = test system: UACC-257 melanoma
M14 melanoma = test system: M14 melanoma

Row | Compound | growth (NCI-H23 lung) | growth (NCI-H226 lung) | growth (NCI-H322M lung) | growth (HOP-62 NSCLC) | growth (NCI-H460 lung) | growth (HOP-92 NSCLC) | growth (NCI-H522 lung) | growth (A549/ATCC NSCLC) | growth (786-0 renal) | growth (COLO 205 colon) | growth (DU-145 prostate) | growth (K-562 leukemia) | growth (MALME-3M melanoma) | growth (MDA-MB-231 breast) | growth (RXF 393 renal) | growth (SF-268 CNS) | growth (SF-295 CNS) | growth (SF-539 CNS) | growth (UACC-257 melanoma) | growth (M14 melanoma)
1 | COc1ccc(/C=C\c2cc(OC)c(OC)c(OC)c2)c(NS(=O)(=O)c2ccc(C)cc2)c1O | 23.2% | 33.9% | 43.6% | 80.7% | 6.42% (active) | 44.4% | -17.3% (active) | 26.6% | 18.8% | -15.5% (active) | -14.4% (active) | 17.6% | 92.2% | 14.8% | 32.5% | 19.4% | 16.9% | 1.5% (active) | 66.7% | 9.2% (active)
2 | Cc1cnc(/C=C/C(=O)O)cc1-c1cc2c(cc1C)C(C)(C)CCC2(C)C | 79.2% | 82.8% | 110% | 94.4% | 85.8% | 56.8% | 65.8% | 63.3% | 76.5% | 102% | 95.7% | 109% | 8.87% (active) | 80.9% | 93.7% | 77.6% | 86.1% | 84.3% | 38.3% | 77.1%
3 | O=[N+]([O-])CC(O)C(Cl)(Cl)Cl (stereo not given) | 98.6% | 103% | 103% | 99.8% | 101% | 93.2% | 99.1% | 106% | 103% | 98.2% | 117% | 113% | 97.5% | 122% | 116% | 101% | 102% | 92.6% | 111% | 104%
4 | Clc1cccc(NCOOC2(OOCNc3cccc(Cl)c3)CCCCCC2)c1 | 69% | 102% | 96.2% | 87.4% | 102% | 57.5% | 81.6% | 92.8% | 47.3% | 113% | 103% | 32.6% | 97% | 103% | 114% | 94.3% | 90.4% | 86.8% | 112% | 97.3%
5 | Cc1ccc(C(Cc2ccccc2)NCCO)cc1 (stereo not given) | 101% | 97.2% | 96.4% | 80.3% | 105% | 74.8% | 52.3% | 69.2% | 80.8% | 82.1% | 104% | 104% | 97.2% | 103% | 99.2% | 98% | 98.3% | 85.1% | 92% | 87%
6 | OCCCCCNC1CCCCC1 | 97.3% | 98.9% | 99% | 111% | 109% | 96.1% | 67.8% | 107% | 99.5% | 112% | 115% | 94% | 97.3% | 114% | 104% | 113% | 110% | 98% | 99.5% | 101%
7 | O=C([O][Hg][c]1ccccc1)c1ccccc1 | 1.89% (active) | 96.4% | 67.7% | -33.7% (active) | 11.7% | -61.3% (active) | -64.1% (active) | 76.2% | -93.8% (active) | -70% (active) | -35.7% (active) | -21.4% (active) | -4.96% (active) | -53.1% (active) | -72.4% (active) | -34.9% (active) | 56.8% | 19.4% | -30% (active) | -68.3% (active)
8 | CNC12C3C4C1C1C2C3C41C(=O)N[C@H](C(=O)N(C)[C@H](C[C@@H](OC(C)=O)c1nc(C(=O)N[C@@H](Cc2ccccc2)C[C@H](C)C(=O)OC)cs1)C(C)C)C1CC1 (stereo not given in full) | 7.82% (active) | 11.2% | 48.5% | 22.1% | 14.8% | -15.3% (active) | -27.4% (active) | 17.7% | 15.5% | -46.5% (active) | -1.19% (active) | 0.86% (active) | 34% | 0.928% (active) | 25.5% | 14.4% | 7.26% (active) | -1.2% (active) | 41.1% | 4.03% (active)
9 | CC[C@H](C)[C@H](NC(=O)c1nccn1C)C(=O)N(C)[C@H](C[C@@H](OC(C)=O)c1nc(C(=O)N[C@@H](Cc2ccccc2)C[C@H](C)C(=O)OC)cs1)C(C)C | 29.8% | 37.1% | 43.9% | 16.6% | 9.82% (active) | 29.9% | -26.7% (active) | 25.2% | 30.8% | -12.8% (active) | 4.69% (active) | 6.34% (active) | 71.6% | -5.75% (active) | -0.416% (active) | 25.6% | 4.7% (active) | -31.7% (active) | 54.2% | 3.12% (active)
10 | CC(=O)OCc1cc[c]([Hg][Cl])o1 | 58.8% | 81.5% | 98.7% | 91.4% | 84.9% | 53.8% | -53.6% (active) | 73.9% | 24.5% | -1.94% (active) | 84.2% | 7.96% (active) | -39.7% (active) | 26% | -38.7% (active) | 22.5% | 78.1% | 44.2% | 53.5% | 13%
11 | CCOP(=O)(NC[C@H]1O[C@](O)(CO)[C@@H](O)[C@@H]1O)OCC | 97.4% | 75.9% | 112% | 91% | 105% | 93.1% | 88.3% | 96.6% | 99.8% | 102% | 105% | 97.5% | 89.1% | 94.3% | 96.4% | 94.4% | 104% | 96.3% | 98.4% | 93.1%
12 | CC(=O)OC[C@]1(C)C=C2C(=O)[C@](C)(O)C3(CC3)C(C)=C2[C@H]1O | -35.5% (active) | -15% (active) | -23.1% (active) | -29.4% (active) | -37.4% (active) | -25.8% (active) | -52.5% (active) | -21.4% (active) | -46.2% (active) | -33.5% (active) | -19.4% (active) | 27.2% | -78.8% (active) | -28.1% (active) | -79.4% (active) | -8.2% (active) | -19.3% (active) | -68.9% (active) | -28.9% (active) | -66.9% (active)
13 | O=C1C2C(C(=O)[N]1[Hg][c]1ccccc1)C1(Cl)C(Cl)=C(Cl)C2(Cl)C1(Cl)Cl (stereo not given) | -8.01% (active) | 82.9% | 45.1% | 47.2% | -20.9% (active) | -84.5% (active) | -87.4% (active) | 78.7% | 26% | -96.5% (active) | -86.6% (active) | 4.39% (active) | -78.4% (active) | -2.38% (active) | -98.6% (active) | -66.4% (active) | 67.8% | 10.3% | -67.8% (active) | -82.3% (active)
14 | COC(=O)[C@@H](C)C[C@H](Cc1ccccc1)NC(=O)c1nc([C@@H](C[C@H](C(C)C)N(C)C(=O)[C@@H](NC(=O)[C@H]2CC(=O)CCN2C)C(C)C)OC(C)=O)sc1C(C)C | 26.5% | -25.2% (active) | 30.1% | 15.6% | 3.43% (active) | 34.8% | -30.5% (active) | 18.7% | 6.83% (active) | -39.9% (active) | -11.3% (active) | 12.3% | 44.3% | 6.36% (active) | 6.58% (active) | 20% | -1.71% (active) | -18% (active) | 77.6% | -10.3% (active)
15 | NC(N)=N/N=C\c1c[nH]c2ccc(Br)cc12 | 86.3% | 69.2% | 87.9% | 83.5% | 102% | 37.9% | 81% | 92.5% | 78.6% | 84.5% | 96.2% | 74.6% | 76.8% | 101% | 99% | 64.6% | 79.9% | 84% | 69.3% | 94.1%
16 | C1CCC([PH+](C2CCCCC2)C2CCCCC2[PH+](C2CCCCC2)C2CCCCC2)CC1.O=C(C1[CH-]CCCC1)C1CCCC[N-]1.[Au] (stereo not given) | -35% (active) | -60.1% (active) | -48% (active) | -9.03% (active) | -49.6% (active) | -36.8% (active) | -22.4% (active) | -39.9% (active) | -77.2% (active) | -45% (active) | -38.7% (active) | 5.08% (active) | -66.3% (active) | -54.9% (active) | -95.2% (active) | -28.5% (active) | -46.8% (active) | -87.9% (active) | -45.6% (active) | -52.2% (active)

From PubChem BioAssay (NCI)
